Values joined by “and” are separate entries in the source; they are usually repeats but may differ in a detail not shown here. Equal entries are not always repeated. Compounds without any hit were thinned out: in the full panel of roughly 83,000, 20% have a hit.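 Growth was measured after 48 h exposure to one concentration of compound in 96-well plates. Values under 10 count as active.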 Active and inactive are the calls of the source.
System: HL-60(TB) leukemia
Assay: NCI-60 one-dose screen, 48 h (100 = growth as untreated, 0 = no growth, -100 = all killed)
Details: 10 µM unless noted

| SMILES | growth |
| --- | --- |
| Nc1ccn([C@@H]2O[C@H](COP(=O)(O)O[C@@H]3C[C@H](n4cc(F)c(=O)[nH]c4=O)O[C@@H]3COP(=O)(O)O[C@@H]3C[C@H](n4cc(F)c(=O)[nH]c4=O)O[C@@H]3COP(=O)(O)O[C@@H]3C[C@H](n4cc(F)c(=O)[nH]c4=O)O[C@@H]3COP(=O)(O)O[C@@H]3C[C@H](n4cc(F)c(=O)[nH]c4=O)O[C@@H]3COP(=O)(O)O[C@@H]3C[C@H](n4cc(F)c(=O)[nH]c4=O)O[C@@H]3COP(=O)(O)O[C@@H]3C[C@H](n4cc(F)c(=O)[nH]c4=O)O[C@@H]3COP(=O)(O)O[C@@H]3C[C@H](n4cc(F)c(=O)[nH]c4=O)O[C@@H]3COP(=O)(O)O[C@@H]3C[C@H](n4cc(F)c(=O)[nH]c4=O)O[C@@H]3COP(=O)(O)O[C@@H]3C[C@H](n4cc(F)c(=O)[nH]c4=O)O[C@@H]3COP(=O)(O)O[C@@H]3C[C@H](n4cc(F)c(=O)[nH]c4=O)O[C@@H]3COP(=O)(O)OCCOCCOCCOCCOCCOCCO)[C@H](O)C2O)c(=O)n1 (some centres not stated) | 38.3% (inactive) |
| C=CC(=O)N1CCC[C@H](n2c(=O)n(-c3ccc(Oc4ccccc4)cc3)c3c(N)ncnc32)C1 | 92.4% (inactive) |
| COc1cc2nc(N3CCC[C@@H](NC4=CC(=O)c5ccccc5C4=O)C3)nc(N)c2cc1OC | -60.3% (active) |
| Cc1nc(NC(=O)NC2CCCCC2)sc1C(=O)NN | 172% (inactive) |
| O=C1C=CC2(NN=C(c3ccccc3)N2c2cccc(Cl)c2)c2cccc(O)c21 (configuration not stated) | 21.8% (inactive) |
| c1ccc(OCC[P+](c2ccccc2)(c2ccccc2)c2ccccc2)cc1 | -19.4% (active) |
| COC(=O)c1ccccc1Br | 76.5% (inactive) |
| c1ccc(CNCCN(CCNCc2ccccn2)Cc2ccc3ccccc3c2)nc1 | -34.5% (active) |
| COc1c(B(O)O)cccc1-c1nc2c(F)cc3[nH]ncc3c2c2c1CCCC2 | -28.3% (active) |
| CSc1nnc(-c2cnn3c2NC(c2ccccc2)C3)n1-c1ccc(C(F)(F)F)cc1 (configuration not stated) | 73.6% (inactive) |
| COc1ccc(Cn2c(NCCN=C(N)N)nc(=O)n(Cc3ccc(F)cc3)c2=O)cc1 | 94.1% (inactive) and 96.9% (inactive) |
| O=C1C(Cl)=C(NCc2ccco2)C(=O)c2ccccc21 | 85% (inactive) |
| COc1ccc(/C=N/C2=C(C#N)C(c3cccc(Cl)c3)c3c(ccc4ccccc34)O2)cc1 (configuration not stated) | -18.6% (active) |
| N#CC1=C(c2ccc(Br)cc2)NC(SCC(=O)c2ccc(Br)cc2)NC1=O (configuration not stated) | 96% (inactive) |
| Cc1ccc(S(=O)c2ccc([N+](=O)[O-])c3nonc23)cc1 (configuration not stated) | 33.2% (inactive) |
| N#CC(C#N)=NO | 104% (inactive) |
| N=C(N)c1ccc(-c2ccc(-c3ccc(F)cc3)o2)o1 | -44.2% (active) |
| O=C(/C=C/c1cccc2ccccc12)c1ccc(NC(=O)c2ccccc2CN2C(=O)c3ccccc3C2=O)cc1 | 44% (inactive) |
| CC(=O)Nc1ccc(O)cc1 | 88.3% (inactive) and 74.2% (inactive) |
| CCOc1ccc(Nc2c3ccccc3nc3ccccc23)cc1 | 90.2% (inactive) and 8.63% (active) and 8.99% (active) |
| Cc1ccc(N)cc1S(=O)(=O)O | 92.7% (inactive) and 111% (inactive) |
| CC(C)(C)c1ccc(O)c(-c2ccccc2)c1 | 0.4% (active) |
| CCN1C(=S)N(c2ccccc2)C2NC(=S)N(/N=C/C=C/c3ccccc3OC)C21 (configuration not stated) | -52.9% (active) |
| CCCCOc1ccc(/C=N/NC(N)=S)cc1 | 60.5% (inactive) |
| CN(C)C(=N)N=C(N)N | 98.3% (inactive) and 145% (inactive) |
| CCOC(=O)c1sc2ncnc(Nc3ccc4c(cnn4C(=O)Nc4ccc(C)c(Cl)c4)c3)c2c1C | 95.3% (inactive) |

| SMILES | growth |
| --- | --- |
| O=C(NCc1ccccc1)Nc1ccccc1CNc1nc(Nc2ccc(OCCN3CCCC3)cc2)ncc1Cl | 62.4% (inactive) |
| COc1ccc2cc(C(=O)c3coc4ccc(O)cc34)ccc2c1 | 73.2% (inactive) |
| O=S(=O)(Nc1ccc(Cl)c(C(F)(F)F)c1)c1ccc(-c2cnc(C3CC3)o2)cc1 | -38.6% (active) |
| Cc1cnc(N)nc1OCCNC(=O)c1cccc(-c2ccc(S(=O)(=O)Nc3ccc4c(c3)N(C(=O)C3CC3)CCC4)cc2)c1 | 43.3% (inactive) |
| CCOC(=O)c1[nH]c(C)c(C(=O)OCc2ccccc2C#N)c1C | 86.6% (inactive) |
| COc1ccccc1C(=O)/C=C/c1cc2cccc(OC)c2[nH]c1=O | -10.5% (active) |
| CC1=C(C#N)C(C)(C)C(C#N)=C(C)N1 | 98.6% (inactive) |
| Cc1cc(NS(=O)(=O)c2ccc(N=Nc3cc(N=Nc4ccc(S(=O)(=O)Nc5cc(C)nc(C)n5)cc4)c4c(NC(=O)C(Cl)Cl)cccc4c3OC(=O)C(Cl)Cl)cc2)nc(C)n1 (tested in a mixture with another compound) | 116% (inactive) and 98.5% (inactive) |
| COc1cccc2cc(-c3cc4ccccc4[nH]3)/c(=N/C(=S)Nc3ccccc3)oc12 | 101% (inactive) |
| N#CC1=C(N)Oc2ccc3ccccc3c2C1c1ccccc1 (configuration not stated) | 2.02% (active) |
| COC(=O)[C@H]1[C@H]2C[C@@H]3c4[nH]c5cc(OC)ccc5c4CCN3C[C@H]2C[C@@H](OC(=O)/C=C/c2cc(OC)c(OC)c(OC)c2)[C@@H]1OC | -40.1% (active) |
| CN(C)CCCOc1cccc(NC2=C(Cl)C(=O)C(Nc3cccc(OCCCN(C)C)c3)=C(Cl)C2=O)c1 | -53.2% (active) |
| CCNCc1ccncc1 | 95.8% (inactive) |
| CCOC(=O)c1nc2c3ccccc3ccn2c1C(=O)OCC | 97.1% (inactive) |
| O=C(Nc1ccc(Oc2ccc(Nc3nc4ccccc4s3)cc2)cc1)Nc1ccc(Cl)c(Cl)c1 | 21.1% (inactive) |
| CC1CCN(S(=O)(=O)c2ccc(S(=O)(=O)N3CCCC(c4nc5c(nnn5Cc5cccc(Cl)c5)c(=O)[nH]4)C3)cc2)CC1 (configuration not stated) | 16.1% (inactive) |
| Cc1c(O)ccc(SC#N)c1C | 101% (inactive) |
| Fc1ccc(-c2cn3c(nc4ccccc43)c(-c3ccccc3)n2)cc1 | 99.8% (inactive) |
| COc1cc2c(c(OC)c1OC)CCC(c1cccc(C(=O)Nc3cccc(Br)c3)c1)O2 (configuration not stated) | 101% (inactive) |
| COc1ccc(C(=O)c2cc(C)c(OC)c(C)c2)c(OC)c1N(C(=O)C(Cl)Cl)C(=O)C(Cl)Cl | -32% (active) |
| N=c1ccc2nc3c(cc(N)c4ccccc43)oc-2c1 | -48.4% (active) |
| CNNc1ncnc2c1cnn2-c1ccc(S(N)(=O)=O)cc1 | 83.5% (inactive) |
| O=C(/C=C/c1cccc2ccccc12)Nc1ncc(Cc2ccccc2)s1 | -11% (active) |
| O=C1Nc2ccc(Cl)cc2C12Nc1cc(Cl)ccc1S2 (configuration not stated) | 42.6% (inactive) |
| Nc1nc(N)c2[nH]cnc2n1 | 87.5% (inactive) |
| Cc1ccc2[nH]c3ccccc3c2c1 | 99.7% (inactive) |

| SMILES | growth |
| --- | --- |
| COc1cccc(-c2cc(-c3cccs3)c(C#N)c(=O)[nH]2)c1 | 102% (inactive) |
| COc1cccc(-c2nnc(COc3ccc(-c4nc5ccc(C)cc5[nH]4)cc3OC)o2)c1 | -56.2% (active) |
| O=C(NNc1ccccc1)c1ccccc1 | 7.78% (active) and -1.5% (active) |
| CC1=C(CC(=O)c2cccc([N+](=O)[O-])c2)C(=O)c2ccccc2C1=O | 1.83% (active) |
| Cc1cc(C)c(CC(=O)O)c(C)c1 | 97.3% (inactive) |
| OCCN1CCN(CC/C=C2\c3ccccc3Sc3ccc(Cl)cc32)CC1 | 14.2% (inactive) and 19.5% (inactive) |
| Nc1c(C(=O)O)[nH]c(=O)[nH]c1=O | 81.3% (inactive) |
| CCN1C(=O)N[C@H]2[C@@H]3NC(=O)c4ccc(Cl)n4[C@@H]3C[C@]21O | -20.6% (active) |
| CCn1nc(-c2ccc(C(=O)OC)cc2)nc2c(=O)n(C)c(=O)nc1-2 | 132% (inactive) |
| COc1cc2c3c(n([C@@H]4CCOC4)c(=O)c2cc1OC)-c1cc2c(cc1C3=O)OCO2 | 26.3% (inactive) |
| CN(C)C(=S)Sc1ccc([N+](=O)[O-])cc1[N+](=O)[O-] | -5.16% (active) |
| O=C(CC12CC3CC(CC(C3)C1)C2)NCCOCCOCCNC(=O)c1cc2c(o1)C(=O)c1ccccc1C2=O | -16% (active) |
| N#Cc1c(N)nc2c(nnn2-c2cccc(C(F)(F)F)c2)c1N | 95.2% (inactive) |
| COc1cc(/C=N/NC(=O)c2ccccc2Nc2cccc(C(F)(F)F)c2)ccc1O | 26.9% (inactive) |
| COc1ccc(/C=C/C(=O)c2ccc(OC)c(OC)c2)cc1O | 81.5% (inactive) |
| COc1ccccc1-n1cnc(N)c1C(=O)c1cc(OC)c(OC)c(OC)c1 | 10.9% (inactive) |
| CC(=O)OCC(=O)[C@@]1(O)CC[C@H]2[C@@H]3CC[C@@H]4C[C@H](O)CC[C@]4(C)[C@H]3C(=O)C[C@@]21C | 94% (inactive) |
| CC(C)N1CN2C(=S)NC3C2N(C1)C(=S)N3C (configuration not stated) | 100% (inactive) |
| CC1(/C=N/NC(N)=S)NC(=O)NC1=O (configuration not stated) | 86.8% (inactive) |
| COc1cc(C(=O)/C=C/c2c[nH]c3ccccc23)cc(OC)c1OC | -12% (active) |
| CCCCCOc1ccc(/C=N/Nc2cc(C)nc3ccc(Br)cc23)cc1 | -2.49% (active) |
| COc1ccc(-c2nnc(SCC(=O)Nc3ccc(C(=O)/C=C/c4ccccc4)cc3)n2-c2ccccc2)cc1OC | 65.3% (inactive) |
| Cc1cc(O)c(C2=NN(c3ccc(S(N)(=O)=O)cc3)C(c3ccc(Cl)cc3)C2)c(C)c1Cl (configuration not stated) | 18.4% (inactive) |
| C=CCNc1nnc(C)s1 | 139% (inactive) |
| Nc1nc(N)c2nc(CNc3ccc(C(=O)NC(CCC(=O)O)C(=O)O)cc3)cnc2n1 (configuration not stated) | 35.3% (inactive) and 49.9% (inactive) |

— PubChem BioAssay (NCI)
